Source: PubChem BioAssay AID686996 (Broad Institute, 2013)
The whole screen tested about 350,000 compounds, of which about 1,900 (0.54%) were called active. The sample holds actives, similar compounds and a random draw of the others, so the mix is not that of the screen. Unmarked numbers belong to inactive results.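 Rule for the calls: active = mean inhibition across replicates at least about 35%, with every replicate also reaching that limit (limit read from the data); inconclusive = only one of the two criteria met; inactive = neither criterion met.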

molecular target: Caspase-6 (Homo sapiens) (UniProt P55212); experiment: inhibition of CASP6 peptide cleavage – biochemical, VEID-R110 fluorescence, single point, set 2, primary screen (AID 686996); conditions: purified caspase-6, Z-VEID-R110 cleavage fluorescence; at 12.5 µM; stronger effect = higher value;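 note: 0% = median of neutral control wells and 100% = no fluorescence left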
Sequence (P55212 24-179 limits assumed): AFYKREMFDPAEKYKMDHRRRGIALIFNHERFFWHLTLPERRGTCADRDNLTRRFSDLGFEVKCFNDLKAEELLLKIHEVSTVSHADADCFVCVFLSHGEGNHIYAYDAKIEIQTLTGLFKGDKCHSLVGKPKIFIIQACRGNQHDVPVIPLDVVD
Sequence (P55212 194-293 limits assumed): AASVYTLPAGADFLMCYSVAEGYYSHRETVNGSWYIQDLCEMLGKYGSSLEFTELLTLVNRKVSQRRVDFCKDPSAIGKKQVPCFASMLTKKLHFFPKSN

Compound | inhibition
COc1ccc(C=Nc2cccc3ncccc23)cc1 | 44.7% (active)
COc1ccc(Cl)cc1NC(=O)CCS(=O)(=O)c1ccc(Br)cc1 | 87.9% (active)
Cc1noc(C)c1S(=O)(=O)N(C)C[C@@H]1Oc2ccc(NC(=O)Cn3cnnn3)cc2CC(=O)N([C@@H](C)CO)C[C@@H]1C | 2.4%
CO[C@H]1CN(C)C(=O)c2cc(NC(=O)Nc3cccc(F)c3)ccc2OC[C@@H](C)N(C)C[C@@H]1C | -5.35%
C[C@H](CO)N1C[C@H](C)[C@H](CN(C)S(C)(=O)=O)Oc2ccc(NC(=O)CCCN(C)C)cc2C1=O | -7.82%
O=C(CCC(=O)c1ccccc1)NCc1cccc(C(F)(F)F)c1 | -0.291%
O=C(C[C@@H]1CC[C@@H](NS(=O)(=O)c2ccc(F)cc2)[C@@H](CO)O1)NCCc1ccncc1 | 3.03%
O=C(NCC[C@H]1CC[C@H](NS(=O)(=O)c2cccc(F)c2)[C@H](CO)O1)C1CCCCC1 | -1.12%
O=C(Nc1ccc2c(c1)OCO2)C1CC1(Cl)Cl (centres undefined) | -1.32%
O=C(COC(=O)c1cnc(Cl)c(Cl)c1)NCc1ccco1 | 10.4%
COc1ccccc1CCNC(=O)C1CCN(C(=O)/C=C/c2ccccc2)CC1 | -1.88%
O=C(Nc1nc2ccc([N+](=O)[O-])cc2s1)c1ccncc1 | 65.7% (active)
O=C(NNC(=O)c1ccccc1O)c1ccccc1O | 73.9% (active)
C#CCN1C(Cc2ccccc2)C(=O)O[C@H](C2CCCCC2)[C@@H]1/C=C/C1CC1 (some centres undefined) | -4.1%
Cc1cccc(NC(=S)NCc2ccc3[nH]c4c(c3c2)CCCC4)c1 | -0.948%
C[C@H](O)C#Cc1ccc2c(c1)O[C@H](CN(C)Cc1cccnc1)[C@H](C)CN([C@H](C)CO)S2(=O)=O | -2.82%
CCOC(=O)C1=C(C(=O)OCC)C2N(Cc3ccc(C#N)cc3)c3ccccc3[C@@]23C[C@@H](C(=O)OC)N(S(=O)(=O)c2ccc(F)cc2)C3=N1 (some centres undefined) | -0.093%
Cc1cc(/C=C2\SC(=O)N(C)C2=O)c(C)n1-c1cccc(C(=O)O)c1 | 39.2% (active)
O=C(Nc1ccc(-c2ccccc2)cc1)[C@@H]1[C@@H](CO)[C@@H]2Cn3c(cccc3=O)[C@H]1N2Cc1ccncc1 | 0.424%
Cc1cc(C(=O)OCC(=O)N2c3ccccc3NC(=O)C2(C)C)c(C)n1-c1ccccc1 | -1.9%
COc1ccc(C#Cc2cccc(-c3nc(C(=O)O)cc4c3[C@@H](CCO)N(S(=O)C(C)(C)C)C4)c2)cc1OC (some centres undefined) | 35.2% (active)
O=C(Nc1ccc2cn[nH]c2c1)c1ccc(S(=O)(=O)N2CCOCC2)cc1 | 0.612%
CNS(=O)(=O)c1cccc(C(=O)OCC(=O)N2c3ccccc3NC(=O)C2(C)C)c1 | 35.9% (active)
O=C1OC(/C=C/c2ccccc2)=NC/1=C/c1ccco1 | 38.7% (active)
COCC(=O)N1CC(=O)N2[C@H](CO)[C@@H](c3ccc(C#CC4CCCC4)cc3)[C@H]2C1 | -0.852%

Compound | inhibition
C[C@H](CO)N1C[C@H](C)[C@H](CN(C)C(=O)NC2CCCCC2)Oc2ccc(NC(=O)CCCN(C)C)cc2CC1=O | 1.62%
C[C@H]1CN([C@@H](C)CO)C(=O)Cc2cc(NS(=O)(=O)c3ccccc3)ccc2O[C@H]1CN(C)Cc1ccc(C(=O)Nc2ccccc2N)cc1 | -0.988%
N#C[C@H]1[C@@H](c2ccccc2-c2ccccc2F)[C@@H](CO)N1C(=O)C1CCC1 | -2.32%
C[C@@H](O)C#Cc1ccc([C@H]2[C@@H](CO)N3CCCCN(S(=O)(=O)c4ccccc4)C[C@@H]23)cc1 | -3.52%
CCN1CCN(C(=O)C2CCN(S(=O)(=O)c3cc(Cl)ccc3Cl)CC2)CC1 | -3.59%
Cc1ccc(S(=O)(=O)N[C@H]2CC[C@H](CC(=O)O)O[C@H]2CO)cc1 | 3%
CCOc1ccccc1NC(=O)Cc1cccs1 | 39.6% (active)
C[C@@H]1CN([C@H](C)CO)C(=O)c2cc(NC(=O)Cc3ccccc3)ccc2O[C@@H](C)CCCCO[C@H]1CN(C)C(=O)Cc1ccccc1 | 1%
O=C1C(Cl)=C(Oc2ccccc2)C(=O)c2ccccc21 | 4.78%
N#CC1=C(N)Oc2n[nH]c(CSc3ccccc3)c2C12C(=O)Nc1ccccc12 (centres undefined) | 7.38%
Cc1nnc(SC(C)C(=O)Nc2ccc(S(=O)(=O)NC3CCCCC3)cc2)s1 (centres undefined) | 3.47%
COc1ccc(S(=O)(=O)N(C)C[C@H]2Oc3c(NC(=O)CCCCCC(=O)Nc4ccccc4N)cccc3C(=O)N([C@H](C)CO)C[C@H]2C)cc1 | -1.7%
O=C(O)c1ccc(NS(=O)(=O)c2cccc3nsnc23)cc1 | 4.06%
COC(=O)c1cccc(N2C(=O)C3C4C=CC(CC4)C3C2=O)c1 (centres undefined) | 3.07%
C/C=C/c1ccc([C@@H]2[C@H](CO)N(S(=O)(=O)Cc3ccccc3)C23CN(C(=O)C2CCOCC2)C3)cc1 | 0.958%
O=C(C[C@@H]1CC[C@@H]2[C@H](COC[C@H](O)CN2S(=O)(=O)c2ccccc2F)O1)NCc1ccccc1F | 4.05%
CCOc1ccc(OCC)c(NC(=O)CCS(=O)(=O)c2ccc(C)cc2)c1 | 0.288%
O=C(CCc1nc2sc3c(c2c(=O)[nH]1)CCCC3)NCC(=O)Nc1ccccc1Br | 36.7% (active)
CCN1CCN(C(=O)N[C@@H](C(=O)N[C@@H]2C(=O)N3C(C(=O)O)=C(CSc4nnnn4C)CS[C@H]23)c2ccc(O)cc2)C(=O)C1=O | 0.383%
COC(=O)C(=Nc1ccccc1)/C(C(=O)C(=O)N(C)c1ccccc1)=C(\O)c1ccc(Cl)cc1 | 40.1% (active)
CNC(=O)COc1ccc(S(=O)(=O)Nc2ccccc2)cc1 | 0.091%
C[C@@H]1CN([C@@H](C)CO)C(=O)c2cccc(NC(=O)Nc3ccc4c(c3)OCO4)c2O[C@H]1CN(C)C(=O)Nc1cccc2ccccc12 | -2.55%
C#CCNc1ccc(C(=O)OCC)cc1 | -1.16%
N#CC1=C(N)Oc2[nH]c(=S)[nH]c(=O)c2C12C(=O)Nc1ccccc12 (centres undefined) | 45.4% (active)
